From the supplement of paper PMC3334620
Whole data set: some 33,000 sequences, median “E-score (-0.5 to 0.5)” near -0.035, cut for the highest 2% near 0.34. The sample holds the highest values, similar sequences and a random draw of the others, so the mix is not that of the screen.

The sequences below were run against T1, Mot3 (UniProt P54785) (assay: PBM E-score (8-mer binding enrichment) (E-score (-0.5 to 0.5)); higher = stronger / more preferred TF binding). Conditions: protein concentration: 200 nM; construct: GST-full length.
T1 sequence: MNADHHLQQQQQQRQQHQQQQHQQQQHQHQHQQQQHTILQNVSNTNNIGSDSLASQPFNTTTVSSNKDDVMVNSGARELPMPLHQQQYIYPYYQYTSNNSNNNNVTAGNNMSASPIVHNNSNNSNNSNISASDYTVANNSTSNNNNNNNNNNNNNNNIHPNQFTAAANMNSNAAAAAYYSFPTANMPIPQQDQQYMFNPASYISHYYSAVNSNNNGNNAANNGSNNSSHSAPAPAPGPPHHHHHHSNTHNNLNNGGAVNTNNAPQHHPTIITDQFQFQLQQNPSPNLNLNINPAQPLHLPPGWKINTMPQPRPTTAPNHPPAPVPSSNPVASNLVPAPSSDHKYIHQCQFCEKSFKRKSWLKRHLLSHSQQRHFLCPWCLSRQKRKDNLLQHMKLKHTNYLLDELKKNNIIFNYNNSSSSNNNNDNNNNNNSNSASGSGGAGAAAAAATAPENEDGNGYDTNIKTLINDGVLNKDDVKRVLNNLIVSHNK
In short: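 PURExpress in vitro transcription/translation supplied GST-tagged yeast transcription factors, either full-length or DNA-binding domain. Applied at about 100-200 nM to universal all-10-mer Agilent arrays double-stranded by primer extension, the bound protein was detected with fluorescent anti-GST. E-scores, modified Wilcoxon-Mann-Whitney statistics, were given by the Universal PBM Analysis Suite to ungapped eight-base words pooled with their reverse complements after masliner normalisation.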

Row | Sequence | PBM E-score
1 | GGCCTACA | 0.00717
2 | GGAGGCAC | 0.474
3 | GCGCGTAC | 0.117
4 | GTGGGTAA | -0.0112
5 | GCCTTGCC | 0.416
6 | ACGGCAAT | 0.0994
7 | CGGTGTAC | 0.0428
8 | CCTTTACG | 0.172
9 | ACATGCGT | 0.341
10 | GTAACATA | 0.26
11 | TGGCACAA | -0.0932
12 | ACTAGGGG | -0.223
13 | CAGATACG | -0.243
14 | CCCATGGA | -0.187
15 | ATACACTA | 0.124
16 | GTTTACAA | 0.336
17 | AAATTACA | 0.365
18 | CACTTCTG | -0.0864
19 | CCAGGAAA | 0.324
20 | GGCTAACC | 0.0149
21 | CAAAGGAA | 0.415
22 | ACATTACT | 0.218
23 | AACTCTCT | -0.19
24 | AAGGCAGA | 0.0903
25 | TTAGGCAA | 0.481
26 | GAAGGGAA | -0.213

Row | Sequence | PBM E-score
27 | ATTACATA | 0.406
28 | GGTAGGGA | -0.104
29 | TCTACACA | 0.361
30 | TGCAGGAA | 0.443
31 | ACAGGAGG | -0.0434
32 | ACGGCAAG | -0.116
33 | CTCTAACA | 0.0488
34 | CACCTCCA | -0.138
35 | GCTGTTTA | -0.0345
36 | CTCAAGAC | -0.131
37 | ATAGGGAT | 0.0533
38 | GTATGTTA | 0.354
39 | TGTAATAA | 0.375
40 | GTAGGTAA | 0.346
41 | CGCAAAAC | 0.0841
42 | AAGCAGAC | -0.0963
43 | TGGTACCA | -0.0506
44 | GCTGTCGA | -0.12
45 | CGCACGCA | -0.03
46 | GTCATTCA | -0.067
47 | CGACTTAC | -0.127
48 | GTCTCGCA | -0.238
49 | CATGTAGC | 0.276
50 | ACACTTAC | 0.188
51 | AGTAGGAT | 0.0448
52 | ACAGTCAT | -0.0548

Row | Sequence | PBM E-score
53 | ACGCAATG | 0.23
54 | GAGAAGTA | -0.0782
55 | CAGGCAAG | 0.491
56 | CCAGGCAG | -0.119
57 | AACCTGAG | -0.0479
58 | AATTGCGC | 0.0861
59 | ACTACATA | 0.325
60 | CGCAGGAG | -0.0652
61 | CATGTTGC | 0.297
62 | CTAAGGCC | -0.0134
63 | TTACACAA | 0.42
64 | GTTACACA | 0.357
65 | TCCGTTCA | -0.194
66 | ATGTATTC | 0.363
67 | GTACCTGA | 0.402
68 | CCGCCTTC | -0.226
69 | ATCGAAAG | -0.0284
70 | CGGGGAAC | -0.0973
71 | AGTAGGCG | 0.0255
72 | CACTTTGG | -0.0925
73 | CTTCCTGC | -0.0264
74 | TGAAGGAA | 0.434
75 | CATACAGC | -0.19
76 | CGTGTTTC | 0.106
77 | AGAAGGAT | 0.0925
78 | CCGGTACG | -0.199

Row | Sequence | PBM E-score
79 | CGGAAAAC | 0.0409
80 | AGGGAAAG | -0.0829
81 | CTGAACCA | 0.0648
82 | CTACATTC | 0.0249
83 | ACACGCTA | 0.356
84 | AACAGGAT | 0.0971
85 | ACAGGATG | 0.00887
86 | CAGAGGCA | 0.299
87 | ATCTTCAT | -0.0494
88 | ACTTGCCC | 0.0267
89 | CCATCTCA | -0.228
90 | CCTGAACA | 0.23
91 | ATCGAACA | -0.0411
92 | AAGGCTCA | 0.336
93 | AGAGTTCC | -0.135
94 | AACACACT | 0.22
95 | TGAAGTCA | 0.0305
96 | AGGCAATG | 0.476
97 | CCGAATTC | -0.242
98 | GAAAGGTA | 0.228
99 | AAAAGGAT | 0.157
100 | GGGGCAAC | -0.0256
101 | AGTGTAAG | 0.00213
102 | ACGAGAAC | 0.0296
103 | AAAACATA | 0.314
104 | CAGGTACG | 0.409

Row | Sequence | PBM E-score
105 | AAACATGA | 0.327
106 | AGTACCAA | 0.013
107 | AAACTGAA | 0.0399
108 | TCGAGGCA | 0.346
109 | AAACGCAC | 0.0986
110 | ATTCTCTC | -0.103
111 | CGTTCCTC | 0.167
112 | CATCTGCA | -0.0636
113 | CGATGGCC | -0.268
114 | AACGTGCG | 0.0588
115 | TGCCTCAA | 0.365
116 | AGTACCTA | 0.342
117 | GGTGTAAA | 0.297
118 | CGCGAGAC | -0.11
119 | GCCAGGCA | 0.436
120 | ACATTAGT | 0.187
121 | CCGCAGGC | 0.272
122 | GTCGAACA | 0.0718
123 | AAAGTGTG | 0.0664
124 | AACGTATG | 0.0662
125 | AAGCCTCC | -0.243
126 | AGACATGA | 0.198
127 | CGTAGGCC | -0.0263
128 | CGAGACCC | -0.0978
129 | CGTATGCA | -0.0506
130 | AGGAACAA | 0.401

Row | Sequence | PBM E-score
131 | GAGCCCAA | -0.136
132 | AAGGAACG | 0.465
133 | CCAAGAGA | -0.0138
134 | AATTAAAT | 0.124
135 | AGGAAACA | 0.391
136 | CAGTTGTA | 0.00216
137 | ACACCTGG | 0.104
138 | TATAGGGA | -0.0815
139 | AGAAGGAA | 0.382
140 | ACGCTCCC | -0.0438
141 | TCATAACA | 0.255
142 | GGGCACTA | 0.0732
143 | CGGACAAC | -0.0115
144 | AAGGTAAG | 0.27
145 | CCATGTGA | 0.141
146 | AGGAAAAA | 0.352
147 | CCTCGTAG | 0.0397
148 | AACAGAAT | 0.0192
149 | CTTACCTA | 0.175
150 | AACGTTAT | 0.123
151 | AACCTTCA | 0.215
152 | AGGATACT | -0.12
